Assay outcomes: PubChem BioAssay, National Center for Advancing Translational Sciences (NCATS)
IMPase cell inh: membrane-permeable compound that blocks inositol monophosphatase | P97697 | CHO-M1 cells, IP1 accumulation, HTRF TR-FRET ratio | inhibition (IP1 accumulation), % at 46.1 µM | 120,000 tested, under 10 active | AID 901; active means well fitted curve in the direction sought with a large enough effect in the signal ratio, not every such curve was filed as active; inconclusive means small, poorly fitted or top-dose-only effect, or a change in a side signal; inactive means no such curve, though single readings can be large or run the other way; the % refers to the signal ratio;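 further: cells stimulated with carbachol in lithium chloride buffer; plate controls were DMSO basal wells for no effect and reference inhibitor wells for full effect; higher means more IMPase inhibition seen as more IP1 and lower FRET ratio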
Target sequence (P97697 whole entry, looked up): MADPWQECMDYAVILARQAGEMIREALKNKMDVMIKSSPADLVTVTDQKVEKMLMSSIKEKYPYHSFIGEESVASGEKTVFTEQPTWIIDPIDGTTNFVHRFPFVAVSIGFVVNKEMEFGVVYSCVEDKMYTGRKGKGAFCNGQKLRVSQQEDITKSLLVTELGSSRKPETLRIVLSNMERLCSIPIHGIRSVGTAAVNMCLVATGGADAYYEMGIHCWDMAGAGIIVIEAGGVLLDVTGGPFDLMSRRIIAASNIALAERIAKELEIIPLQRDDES
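Cellular IMPase inhibition is scored as a rise in cytosolic IP1, detected by competitive TR-FRET between d2-labelled IP1 and a europium anti-IP1 antibody. M1-expressing CHO cells were stimulated with carbachol for 30 min at 37C, with lithium (50 mM LiCl) present in the buffer.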
ALDH1A1 inh: ALDH1A1 (human) enzyme inhibition | P00352 | Purified ALDH1A1, NADH fluorescence, propionaldehyde substrate | Potency, µM (highest dose often 75.3 µM), without a hit: at the top dose activity, negative = inhibition, hits mostly inhibitors | 220,000 tested, 7.3% active;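 further: potency means the concentration at half of the fitted maximal effect; plate controls were no enzyme wells and a reference inhibitor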
HPGD block: HPGD (human) dehydrogenase inhibition; Potency, µM, for the others: top-dose activity change, negative = inhibition, hits mostly inhibitors; 150,000 tested, 4.3% active; P15428; purified HPGD, NADH fluorescence kinetic, PGE2 substrate; AID 894; further: potency means the concentration at half of the fitted maximal effect
Target sequence (P15428 whole entry, looked up): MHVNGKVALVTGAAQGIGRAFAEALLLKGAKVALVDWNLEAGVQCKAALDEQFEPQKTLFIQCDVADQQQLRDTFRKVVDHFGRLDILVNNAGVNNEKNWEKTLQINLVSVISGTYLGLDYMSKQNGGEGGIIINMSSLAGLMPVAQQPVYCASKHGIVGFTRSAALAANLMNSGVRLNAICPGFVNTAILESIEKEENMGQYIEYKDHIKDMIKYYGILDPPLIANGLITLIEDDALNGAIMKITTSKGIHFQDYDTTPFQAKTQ
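NADH formation kinetics: reaction with 30 uM PGE2 and 1 mM NAD+ (final), 20 nM enzyme, Tris-HCl pH 8 with Tween 20, after 15 min compound preincubation at room temperature. Fluorescence change, last versus first of five reads.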
* marks the source's active call; other numbers are inactive results; ? = inconclusive; . = not tested or not shown; ! = a repeat was not active; [ ] = another dose, or the depositor's remark. Most compounds without a hit are left out; they make up all but 9% or so of the library. Unless noted, the call rests on the fitted dose curve; in most records, active means well fitted inhibition curve with a large enough effect (not every such curve was filed as active); inconclusive means small, poorly fitted or top-dose-only effect, or another doubt; inactive means no such curve, though single readings can be large or run the other way. Unless noted, on the % scale 0 is the no-effect control and ±100 the full control effect.

SMILES	IMPase cell inh	ALDH1A1 inh	HPGD block
C=CCN1CC[C@@]23CCCC[C@@H]2[C@@H]1Cc1ccc(O)cc13	0.2	.	.
Cc1ccc(N2C(=O)NC(=O)/C(=C\c3ccsc3)C2=O)cc1C	-11.2	-6.9%	31.6µM*
CC(C)C[C@H](NC(=O)[C@H](Cc1ccccc1)NC(=O)CNC(=O)[C@H](CO)NC(=O)[C@@H](N)Cc1ccc(O)cc1)C(=O)N[C@H](C(=O)O)[C@H](C)O	.	2.8%	.
CCCC(=O)Nc1cc(C(=O)N2CCC3(CC2)OCCO3)ccc1S(=O)(=O)c1ccc(C)cc1	3.1	-0.2%	-5.6%
c1ccc2sc(C3(NCC4CC4)CCCCC3)cc2c1	.	4.7%	.
C(#CCN1CCCCC1)COCc1ccccc1	.	1.0%	.
CCCCC[CH2][Hg][S]C1=C2N=CNC2NC(N)=N1 (stereo not given)	.	0.316µM*	0.708µM*
O=C(O)CC/C(=C\c1cc([N+](=O)[O-])ccc1Cl)c1nc2ccccc2s1	.	?	-14.1%
NCC(N)C(=O)c1ccccc1 (stereo not given)	.	?	-16.7%
O=[N+]([O-])c1c(Cl)c(Cl)c(Cl)c(Cl)c1Cl	.	2.1%	-6.6%
Nc1cc(Cl)c2nonc2c1[N+](=O)[O-]	-4.6	20µM*	?
ClC(Cl)(Cl)Cl	.	6.9%	-3.5%
Cc1cc(/C=C2\C(=O)NC(=O)N(c3cccc(F)c3)C2=O)c(C)n1-c1cc(C(=O)O)cc(C(=O)O)c1	.	-1.6%	.
O=C(O)CCn1cc(C=C2C(=O)NC(=S)NC2=O)c(-c2ccccc2)n1	.	1.12µM*	.
CN1C(=O)/C(=C/c2cccn2-c2ccc3ccccc3c2)C(=O)NC1=S	17.0	?	14.1µM*
O=C(c1ccc2c(c1)ncn2C1CCCCCC1)N1CCC2(CC1)OCCO2	4.0	-12.7%	14.1µM*
Cc1o[nH]c(=O)c1C[C@H](N)C(=O)O	1.4	-4.2%	3.7%
CCCc1nc2ccccc2c(=O)n1-c1cccc(OC)c1	0.7	9.6%	-2.7%
O=C1NC(=O)N(CCC2=CCCCC2)C(=O)/C1=C\c1cccs1	.	1.26µM*	0.316µM*
O=C(O)C[C@H]1OCC=C2CN3CC[C@@]45C6=CC(=O)C(=O)C([N+](=O)[O-])=C6N[C@H]4[C@H]1[C@H]2C[C@@H]35	.	-5.9%[13.5 µM]	-4.8%
CN[C@@H](CC(C)C)C(=O)N[C@@H]1C(=O)N[C@H](CC(N)=O)C(=O)N[C@@H]2C(=O)N[C@H]3C(=O)N[C@H](C(=O)N[C@H](C(=O)O)c4cc(O)cc(O)c4-c4cc3ccc4O)[C@H](O)c3ccc(c(Cl)c3)Oc3cc2cc(c3O[C@H]2O[C@@H](CO)[C@@H](O)[C@@H](O)[C@@H]2O[C@@H]2C[C@](C)(N)[C@H](O)[C@H](C)O2)Oc2ccc(cc2Cl)[C@@H]1O	5.9[20.6 µM]	0.1%[20.9 µM]	-6.8%
O=C1CCCC2[C@@H]3CCCN4CCC[C@@H](CN12)C34 (stereo not given in full)	2.9	4.9%	-4.5%
Cc1cc(/C=C2\C(=O)NC(=O)N(c3cccc(Br)c3)C2=O)c(C)n1C	.	-3.6%	-8.7%
CCOc1cc(/C=C2/C(=O)NC(=O)N(c3ccc(CC)cc3)C2=O)ccc1OC(=O)c1cccs1	5.7	?	?
C[N+]1([O-])[C@@H]2CC(OC(=O)[C@@H](CO)c3ccccc3)C[C@@H]1[C@H]1O[C@H]12 (stereo not given in full)	19.4[20.6 µM]	-3.7%[13.5 µM]	-10.2%
SMILES	IMPase cell inh	ALDH1A1 inh	HPGD block
CCOc1ccc(-n2c(O)c(N=Nc3c(C)n(C)n(-c4ccccc4)c3=O)c(=O)[nH]c2=O)cc1	.	15.8µM*	.
COc1ccc(OCC#CCN2CCCCCC2)cc1	.	22.4µM*	.
COC(C)C(O)(C(=O)OC1=CCN2CC[C@H](O)[C@H]12)C(C)C (stereo not given in full)	6.7	10.1%	4.2%
CN[C@H](Cc1ccccc1)c1cccc(OC)c1O	.	5.2%[13.5 µM]	-5.8%
O=C(c1ccc2nc(-c3ccco3)c(-c3ccco3)nc2c1)N1CCC2(CC1)OCCO2	17.4	?	?
CC(C)(C)NC[C@H](O)c1cc(Cl)c(N)c(Cl)c1	-4.1[20.6 µM]	2.9%[20.9 µM]	-1.7%
CC(COc1ccccc1)N(CCCl)Cc1ccccc1 (stereo not given)	.	28.2µM*!	-0.1%
NNC(N)=S	.	?	-4.4%
Cc1[nH]n(-c2ccccc2)c(=O)c1C(c1cccc([N+](=O)[O-])c1O)c1c(C)[nH]n(-c2ccccc2)c1=O	.	15.8µM*	28.2µM*
CC(=O)OC1CC2C(C)(C)C(O)C=C[C@@]2(C)C2CC[C@]3(C)C(=CC(=O)OC3c3ccoc3)[C@]12C (stereo not given in full)	.	?	-11.4%
COc1ccc(C(=O)O)cc1OC	.	-8.5%	-3.0%
CCCOc1ccc(N2C(=O)CC(N3CCC(O)(c4cccc(C(F)(F)F)c4)CC3)C2=O)cc1 (stereo not given)	13.6	?	-7.6%
C[C@H](N)[C@@H](O)c1ccccc1	-5.1[20.6 µM]	-6.1%[20.9 µM]	-3.6%
CC(/C=C(\C)Nc1ccccc1)=Nc1ccccc1	.	25.1µM*	.
C=C(CO)CC1CC(O)[C@]2(C)OC3CC4OC5C[C@]6(C)O[C@]7(C)CCC8OC9C[C@]%10(C)OC%11C(C)=CC(=O)OC%11CC%10OC9C[C@@H](C)C8OC7CC6O[C@]5(C)C/C=C\C4OC3CC2O1 (stereo not given in full)	.	1.41µM*	.
OC[P+](CO)(CO)CO	.	17.9%	-13.9%
CCCCn1c(O)c(C(CC)=Nc2ccc(OC)cc2OC)c(=O)[nH]c1=O	9.5	4.8%	15.8µM*
O=C(c1ccc(CS(=O)(=O)c2ccccc2)o1)N1CCC2(CC1)OCCO2	9.2	22.4µM*	-6.2%
NC(=O)c1ncn([C@H]2O[C@@H](CO)[C@@H](O)[C@@H]2O)n1	-2.7[20.6 µM]	-4.9%[20.9 µM]	-3.6%
C=CCn1c(O)c(N=Nc2c(C)n(C)n(-c3ccccc3)c2=O)c(=O)[nH]c1=S	.	?	-23.5%
Cc1ccc(S(=O)(=O)N[C@@H](CCCCN)C(=O)CCl)cc1	9.2	8.91µM*	?
N#CCCn1cc(C=C2C(=O)NC(=O)NC2=O)c(-c2ccccc2)n1	.	-9.8%	.
Oc1ccc2c3c1O[C@@H]1c4[nH]c5c(c4C[C@@]4(O)[C@@H](C2)N(CC2CC2)CC[C@]314)C[C@]1(O)[C@@H]2Cc3ccc(O)c4c3[C@@]1(CCN2CC1CC1)[C@H]5O4	0.1	.	.
CC(=O)Nc1cc(C(=O)N2CCC3(CC2)OCCO3)ccc1Sc1ccc(F)cc1	.	2.99µM*	.
O=C(COc1ccc(Cl)cc1)N1CCN(Cc2ccccc2)CC1	5.6	1.2%	1.3%
SMILES	IMPase cell inh	ALDH1A1 inh	HPGD block
O=C(OCC(=O)c1ccc([N+](=O)[O-])cc1)/C(=C\c1ccc(Cl)cc1)NC(=O)c1ccccc1	8.8	12.6µM*	-4.6%
COc1cc(-c2ccc(=O)[nH]n2)ccc1OC(F)F	4.0	-7.9%	20µM*!
NC(=S)Nc1ccccc1	.	3.5%	-2.0%
CC(=O)[C@@H]1CC[C@@H]2[C@@H]3CCC4=CC(=O)CC[C@@]4(C)[C@H]3CC[C@]21C	1.3[20.6 µM]	-6.2%[20.9 µM]	0.3%
O=S(=O)(NCCO)c1cc[c]([Sb])cc1	.	5.1%[13.5 µM]	-1.8%
CC(C)CN1CC2(CCN(C(=O)Oc3ccccc3)CC2)C1	.	-0.2%	-2.0%
COC(=O)CC1(Cc2ccccc2)C(=O)NC(=O)NC1=O	-9.8	3.8%	-4.0%
COC(=O)CSc1nc2sc3c(c2c(=O)n1C1CCCCC1)CCN(C)C3	9.4	?	?
CCCCOc1nc2ccccc2c(=O)n1-c1ccccc1	.	14.1µM*	-13.0%
c1ccc([Se]c2c(-c3ccccc3)[se]c3ccccc23)cc1	.	9.1%	-4.1%
CC(C)(C)[C@]1(O)C[C@@H]2OC(=O)CC23C(=O)O[C@@H]2OC(=O)[C@H](O)C231 (stereo not given in full)	.	5.4%	0.3%
COc1ccc(CC2NC[C@H](O)[C@H]2OC(C)=O)cc1 (stereo not given in full)	.	-2.0%	-2.5%
